For 98 compounds, B-score results are on record in PubChem BioAssay AID1672 (Johns Hopkins Ion Channel Center, 2009).

In all, about 310,000 compounds went through this assay and about 2,600 (0.84%) were called active. For the sample, actives were picked, then their nearest neighbours and some compounds at random. Values without a mark were called inactive.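 Rule for the calls: active = fluorescence ratio B-score at or below minus 3 SD of library scores, with starting-brightness B-score within 2 SD (cut at about -4.2 in these data); inactive = the rest.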

Sequence of Inward rectifier potassium channel 2 (Mus musculus) (P35561 whole entry, looked up): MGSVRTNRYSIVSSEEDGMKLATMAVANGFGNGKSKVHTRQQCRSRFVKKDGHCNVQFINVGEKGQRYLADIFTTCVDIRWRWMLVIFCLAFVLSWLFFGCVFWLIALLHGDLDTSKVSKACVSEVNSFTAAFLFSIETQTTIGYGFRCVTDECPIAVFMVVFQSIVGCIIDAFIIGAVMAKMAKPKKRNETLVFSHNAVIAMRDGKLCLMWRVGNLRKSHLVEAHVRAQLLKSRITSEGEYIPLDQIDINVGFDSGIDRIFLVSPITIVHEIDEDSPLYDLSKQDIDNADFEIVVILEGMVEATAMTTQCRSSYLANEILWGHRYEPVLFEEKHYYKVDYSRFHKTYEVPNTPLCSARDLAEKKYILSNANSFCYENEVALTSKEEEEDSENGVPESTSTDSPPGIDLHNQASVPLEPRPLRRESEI

The assay concerns the target Inward rectifier potassium channel 2 (Mus musculus) (UniProt P35561). Nature of the assay: inhibitors of mouse Kir2.1 inward-rectifier potassium channel (AID 1672).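 Note: channel flux triggered by added potassium and thallium sulfate stimulus; B-score of peak minus minimum fluorescence over baseline after thallium stimulus; more negative B-score means stronger Kir2.1 block with less thallium influx.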 The following applies: HEK293-Kir2.1, FluxOR thallium flux fluorescence; at 10 µM; active compounds read low.
For `CCCC(=O)C1CCN(Cc2ccccc2)CC1`, the B-score is -3.46.

Turning to `OCCNc1nc2ccccc2n1-c1ncnc2sc3c(c12)CCC3`, the B-score is -8.97 (active).

Consider `CCc1nc(SCC(=O)NNC(=O)c2ccc(C)cc2)c2ccccc2n1`, for which the B-score is -1.13.

For `O=C(O)C1C2C=CC(C2)C1C(=O)NCc1ccccc1` (stereo not drawn), the B-score was -0.26.

As to `COc1ccc(N2CC(NS(=O)(=O)c3ccc4ccccc4c3)CC2=O)cc1` (stereo not drawn), the B-score was 0.13.

Regarding `Cc1cccc(NC(=O)c2ccc(S(=O)(=O)N(C)CC3CCCO3)cc2)c1C` (stereo not drawn), the B-score is 1.86.

For the compound `COc1ccccc1CSc1ncc(-c2ccc([N+](=O)[O-])cc2)[nH]1`, the B-score was 0.65.

On to `O=C1CSC(c2ccccc2)N1c1nc(-c2ccc(Cl)cc2Cl)cs1` (stereo not drawn), for which the B-score was 0.4.

Take `COc1cc2ccccc2cc1C(=O)Nc1ccncc1`: the B-score was -0.09.

As to `Cc1cc(Nc2ccc(Br)cc2)nc2ccccc12`, the B-score is -0.01.

In the case of `Cc1ccc2[nH]c3c(c2c1)CN(C(=O)CN1CCN(c2ccccc2)CC1)CC3`, the B-score is 0.62.

Regarding `Cc1ccc(Nc2c3c(nc4ccccc24)CCC3)cc1`, the B-score is -15.2 (active).

On to `O=C(Nc1nc2ccc([N+](=O)[O-])cc2s1)c1ccc(S(=O)(=O)N2CCCc3ccccc32)cc1`, for which the B-score was 1.56.

On to `C[C@@H](NC(=O)OC(C)(C)C)c1nnc(S(=O)(=O)Cc2ccccc2)o1`, for which the B-score is -6.48 (active).

For the compound `CC(C)(C)S(=O)(=O)c1ccccc1-c1noc(-c2ccccc2)c1C(N)=O`, the B-score was -0.65.

In the case of `O=C(/C=C/c1ccc(Cl)c([N+](=O)[O-])c1)c1cccnc1`, the B-score was -0.86.

As to `COCCNCCOCCOc1cccc(OC)c1`, the B-score is -0.8.

On to `CCN(CC)CCOC(=O)c1ccc(NC(=O)CNC(=O)c2ccccc2)cc1`, for which the B-score is 0.63.

For the compound `Cc1cc(C)nc(SCc2nnc(SCC(=O)OC3CCCCC3)o2)n1`, the B-score is -6.39 (active).

For `CC(NC(=O)CCCC1CCCCC1)c1ccc(S(N)(=O)=O)cc1` (stereo not drawn), the B-score was -5.32 (active).

Take `O=C(CCCN=C1NS(=O)(=O)c2ccccc21)OCC(=O)c1ccc(F)c(F)c1`: the B-score is 0.45.

As to `CN(CC(=O)NCc1cccnc1)S(=O)(=O)c1cc(Cl)ccc1Cl`, the B-score was 0.05.

As to `CCNC(=S)NNC(=O)C1CCN(Cc2ccccc2)CC1`, the B-score was -0.93.

`C=CCC1(C(=O)N(C)Cc2ccccc2)CCN(C(=O)OC(C)(C)C)CC1`: the B-score is 0.59.

For the compound `Cc1nnc(SCc2ccc(C(=O)c3ccc(Cl)cc3)o2)n1-c1ccccc1`, the B-score was -6.19 (active).

Turning to `O=C(CSc1ccccc1)Nc1cc(Cl)ccc1Oc1ccccc1`, the B-score is -1.22.

For `Cc1nn(C)cc1C(=O)c1ccccc1`, the B-score was 0.22.

Take `COc1ccc(/C=N/NC(=O)c2cc(-c3cccc(C)c3)nc3ccccc23)cc1O`: the B-score is -0.5.

For the compound `c1ccc(CSc2nnc(-c3ccco3)c(-c3ccco3)n2)cc1`, the B-score was 0.54.

Consider `O=C(COC(=O)Cc1c[nH]c2ccccc12)NCCc1ccccc1`, for which the B-score is -1.86.

Regarding `CC(OC(=O)CCCc1c[nH]c2ccccc12)C(=O)Nc1ccc(S(N)(=O)=O)cc1` (stereo not drawn), the B-score was -0.01.

On to `CCN(CC)CCOCCOc1ccc(Cl)c2ccccc12`, for which the B-score was -2.53.

With `C=CCn1c(=O)c2ccccc2n2c(SCC(=O)N3CCCc4ccccc43)nnc12`, the B-score was 0.08.

Take `CN(c1ccc(OCC(=O)O)cc1)S(=O)(=O)c1ccc2ccccc2c1`: the B-score was -1.8.

Consider `CCN1C(=O)[C@@H]2[C@@H](c3ccc(-c4cccc(Cl)c4)cc3)N3CCC[C@@]3(C(=O)OC)[C@@H]2C1=O`, for which the B-score was 0.

As to `COc1c(C=O)c(CCN(C)C(=O)c2ccc(F)cc2)cc2c1OCO2`, the B-score was -4.35 (active).

Regarding `CCOc1cc(N2CCOCC2)c(OCC)cc1NC(=O)COc1cccc(Cl)c1`, the B-score is -0.59.

As for `COc1ccccc1CNS(=O)(=O)c1ccc2c(c1)NC(=O)CS2`, the B-score is -3.14.

As to `Cc1cccc(CN2CCC(CNC(=O)Nc3ccc(F)c(Cl)c3)CC2)c1`, the B-score is -4.23 (active).

Take `COc1cccc(CNC(=O)C(=O)NCCC2CCCCN2S(=O)(=O)c2ccc(C)cc2)c1` (stereo not drawn): the B-score is -0.02.

Turning to `O=C(NNC(=O)c1ccc(-c2ccccc2)cc1)Nc1ccccc1`, the B-score is -0.44.

On to `Cc1ccc2nc(NC(=O)C3CSC4(C)CCC(=O)N34)sc2c1` (stereo not drawn), for which the B-score is -0.28.

Take `CC1CCC2(CC1)NC(=O)N(CC(=O)c1ccc3c(c1)OCO3)C2=O` (stereo not drawn): the B-score is 0.27.

With `CCCCn1c(N)c(N(CCOC)C(=O)c2sc3ccccc3c2Cl)c(=O)[nH]c1=O`, the B-score is -0.1.

Consider `CC(C)(C)c1cc2cccnc2n1Cc1cccc(F)c1`, for which the B-score was -5.77 (active).

In the case of `[O-][n+]1ccc(OCc2ccccc2)cc1`, the B-score was 0.47.

Consider `CCOc1ccc(S(=O)(=O)N2CCC(C(=O)OCc3ccc(OC)cc3)CC2)cc1`, for which the B-score was -1.22.

For the compound `COc1ccc(S(=O)(=O)NCCc2c[nH]c3ccccc23)cc1OC`, the B-score is -1.99.

On to `N=c1c2c(-c3ccccc3)c(-c3ccccc3)oc2ncn1Cc1ccco1`, for which the B-score is 1.16.

As for `O=C(Cc1c[nH]c2ccccc12)OCCOC(=O)Cc1c[nH]c2ccccc12`, the B-score was -7.97 (active).

For `OCCNCCOc1ccc(Cl)c(Cl)c1`, the B-score was 0.04.

Consider `Cc1ccc(C)c(CN2CCC(CNC(=O)Nc3ccc(C)c(F)c3)CC2)c1`, for which the B-score is -0.54.

Turning to `Cc1ccc(S(=O)(=O)NC(C)C(=O)NCc2ccc(Cl)cc2)cc1` (stereo not drawn), the B-score was 1.6.

As for `O=C(COc1coc(CN2CCN(c3ccccc3)CC2)cc1=O)Nc1ccccc1F`, the B-score is -0.62.

Take `CCCCOC(=O)Cn1c(=O)n(CC(=O)OCCCC)c2cc(C)ccc21`: the B-score is -7 (active).

`CCOC(=O)c1cc(C(C)C)sc1NC(=O)COC(=O)c1nccnc1N`: the B-score was -0.16.

As for `COc1ccc(N(Cc2ccccc2)S(=O)(=O)c2cccc(C(=O)O)c2)cc1`, the B-score was -0.29.

As to `O=C1CC2(CCN(C(=O)COc3ccc(F)cc3)CC2)Oc2ccccc21`, the B-score was -0.48.

Consider `COc1ccc(Cn2nnc3c(=O)[nH]c(C4CCN(C(=O)c5ccccc5Cl)CC4)nc32)cc1`, for which the B-score is 1.59.

Regarding `COc1cc(/C=N/NC(=O)c2cc(-c3ccccc3C)nc3ccccc23)cc(OC)c1O`, the B-score was 0.05.

Consider `OC(CNCc1ccc2c(c1)OCO2)COc1ccccc1` (stereo not drawn), for which the B-score was 0.51.

For `COc1ccc(-c2nc3ccccc3c(=O)n2CCc2ccc(O)cc2)cc1`, the B-score is 0.02.

For the compound `O=C1[C@H]2[C@@H](c3ccc(Cl)cc3)N3C(=O)N(c4cccc(F)c4)C(=O)[C@@]3(Cc3ccccc3)[C@H]2C(=O)N1C1CCCCC1`, the B-score was 1.66.

Regarding `CCn1c2ccccc2c2cc(NC(=O)CNC)ccc21`, the B-score is -5.93 (active).

As for `O=C(Nc1cccc(-c2cscn2)c1)C1CCN(Cc2ccsc2)CC1`, the B-score was -7.36 (active).

`O=[N+]([O-])c1ncc(Br)cc1Nc1ccccc1`: the B-score is 0.16.

As for `O=C(CN1C(=O)NC2(CCCC2)C1=O)OCCOc1ccc(F)cc1`, the B-score was 0.63.

For `C=CCOc1ccc(/C=C/C(=O)OC(C)C(=O)Nc2ccc(NC(C)=O)cc2)cc1` (stereo not drawn), the B-score is 1.98.

Turning to `O=C(CCCN1CCc2[nH]c3ccc(F)cc3c2C1)c1ccc(F)cc1`, the B-score is -7.87 (active).

Consider `CC1CCc2[nH]c3ccc(C(=O)N(C)CC(=O)Nc4cccc(F)c4)cc3c2C1` (stereo not drawn), for which the B-score was -0.84.

With `Cc1ccc2nc(Nc3ccccc3O)nc(-c3ccccc3)c2c1`, the B-score is -0.47.

For `CN1CCN(CCCCOc2cccc3ccccc23)CC1`, the B-score was -1.84.

`Cc1nc(-c2ccccc2)sc1C1(C)CC(c2cccnc2)=NO1` (stereo not drawn): the B-score is -0.61.

Consider `CC1CN(C(=O)CCC(=O)NCCCN2CCC(Cc3ccccc3)CC2)c2cc(Cl)ccc2O1` (stereo not drawn), for which the B-score was -9.24 (active).

On to `COc1ccc(CN2CCN(Cc3ccc(OC)c(OC)c3OC)CC2)cc1`, for which the B-score is 0.47.

For the compound `O=C(Nc1ccccc1)N1CCN(Cc2ccccc2)CC1`, the B-score is 0.76.

As to `Cc1ccccc1NC(=O)NCC1CCN(Cc2cccc(Cl)c2)CC1`, the B-score was -0.23.

As to `CCOC(=O)CN(C)Cc1c[nH]c2ccccc12`, the B-score is 0.81.

In the case of `CC(=O)N(C1=C(Cl)C(=O)c2ccccc2C1=O)c1ccc(C(=O)O)cc1`, the B-score was -11 (active).

In the case of `O=C(c1ccc(Cl)s1)N(Cc1nnc(-c2ccccc2Cl)o1)C1CC1`, the B-score was 1.76.

For the compound `CCOc1cc(C(=O)Nc2ccc(S(=O)(=O)Nc3cnc4ccccc4n3)cc2)cc(OCC)c1OCC`, the B-score was 1.91.

Take `Cc1ccc(-c2nn(-c3ccccc3)cc2C(=O)NCCCN2CCCC2=O)cc1`: the B-score is -0.8.

`COc1ccc(N2CCN(C(=O)COC(=O)c3cccc(S(=O)(=O)Nc4ccccc4OC)c3)CC2)cc1`: the B-score was 0.61.

Take `CCOCCCNCc1cc(Br)ccc1OCC`: the B-score was -0.16.

With `CCN(CC)CCC(c1ccc2c(c1)OCO2)c1c(OC)cc(OC)c2c(-c3ccccc3)cc(=O)oc12` (stereo not drawn), the B-score was -6.31 (active).

Consider `COc1ccc(NC(=O)CSc2nnc(-c3cccs3)n2Cc2ccco2)cc1OC`, for which the B-score was 0.49.

For the compound `COc1ccc(CNC(=O)C(=O)N2CCC3(CC2)OCCN3S(=O)(=O)c2ccc(C)cc2)cc1`, the B-score is 0.4.

Take `Fc1ccccc1Cn1cnc(NC(=S)NCCc2ccccc2)n1`: the B-score is 1.75.

On to `CC(C)(C)NCc1cc(Br)ccc1OC1CCCC1`, for which the B-score is -4.79 (active).

For the compound `NS(=O)(=O)c1ccc(CCNC(=O)NC2CCCCC2)cc1`, the B-score was -0.34.

Turning to `C=CCNC(=S)N/N=C/c1ccc(OCc2ccccc2)cc1`, the B-score was -1.45.

On to `C=CCOc1cccc(C2C(C(=O)c3ccc(C)o3)=C(O)C(=O)N2c2nnc(C)s2)c1` (stereo not drawn), for which the B-score is -2.11.

In the case of `CN(CC(=O)Nc1cccc(F)c1)C(=O)C1=COCCO1`, the B-score was -0.96.

As to `Cc1sc(NC(=O)C2=COCCO2)c(C#N)c1C`, the B-score is -0.98.

For the compound `CCOc1ccc(C(C)=O)cc1COC(=O)CN1C(=O)NC2(CCCC2)C1=O`, the B-score is -1.53.

As to `COc1ccc(Nc2ncnc3sc(C)cc23)cc1`, the B-score was -6.13 (active).

On to `O=C(NC1CCCC1)C1CCN(C(=O)Nc2cccc(Cl)c2)CC1`, for which the B-score is -1.63.

Consider `CCN(CC(=O)Nc1cccc(S(=O)(=O)N2CCCCC2)c1)Cc1ccccc1`, for which the B-score was -0.91.
